Test results taken from PubChem BioAssay AID2642 (Johns Hopkins Ion Channel Center, 2010).
About 3,900 (1.3%) of roughly 310,000 compounds were called active.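 Rule for the calls: active = compounds whose thallium flux B-score, printed positive for inhibition, exceeds three library SD while starting fluorescence stays within three; inactive = the rest.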 Shown is part of a subset that was picked to be rich in actives.

biological target: Potassium voltage-gated channel subfamily KQT member 1 (Homo sapiens) (UniProt P51787); assay: KCNQ1 potassium current blockers – cell-based, thallium flux, high-throughput, primary screen (AID 2642); conditions: CHO-K1 KCNQ1, FluxOR thallium flux fluorescence, at 10 µM; active compounds read high;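 note: channel opened by potassium depolarization with thallium stimulus after 20 min compound exposure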
Sequence (P51787 whole entry, looked up): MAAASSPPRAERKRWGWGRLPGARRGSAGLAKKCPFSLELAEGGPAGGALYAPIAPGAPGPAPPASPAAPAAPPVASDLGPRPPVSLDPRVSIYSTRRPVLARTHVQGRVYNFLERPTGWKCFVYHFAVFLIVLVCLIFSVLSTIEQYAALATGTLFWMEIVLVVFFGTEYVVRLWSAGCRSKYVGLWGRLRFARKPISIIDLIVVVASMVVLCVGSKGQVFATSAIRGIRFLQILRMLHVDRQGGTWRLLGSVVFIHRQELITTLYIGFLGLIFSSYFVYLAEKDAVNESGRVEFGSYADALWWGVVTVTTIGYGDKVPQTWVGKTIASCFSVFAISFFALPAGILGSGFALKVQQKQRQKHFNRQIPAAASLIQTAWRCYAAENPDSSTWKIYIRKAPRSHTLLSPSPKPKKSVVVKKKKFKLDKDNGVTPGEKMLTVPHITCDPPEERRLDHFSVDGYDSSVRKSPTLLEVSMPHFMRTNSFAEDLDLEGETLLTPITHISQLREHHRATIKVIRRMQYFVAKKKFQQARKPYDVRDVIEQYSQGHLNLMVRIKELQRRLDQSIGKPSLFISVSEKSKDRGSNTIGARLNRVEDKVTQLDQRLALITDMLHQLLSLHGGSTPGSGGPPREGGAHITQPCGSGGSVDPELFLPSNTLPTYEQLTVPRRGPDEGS

SMILES	B-score
O=C(COC(=O)/C=C/c1cccs1)NC1CCCCC1	inactive
CC1CCN(CCC(=O)Nc2ccccc2)CC1	inactive
COc1cccc(/C=N/NC(=O)c2[nH]nc3c2CCc2ccccc2-3)c1O	inactive
COc1ccccc1N1CCN(c2ncnc3sc(C)c(-c4ccccc4)c23)CC1	9 (active)
Cc1cc(C(=O)CCC(=O)NNC(=O)c2ccccc2O)c(C)s1	6 (active)
COC(=O)CN1C(=O)[C@H]2[C@@H](/C=C/c3ccccc3)N3C(=O)CN(Cc4ccccc4)C(=O)[C@@]3(Cc3ccccc3)[C@H]2C1=O	inactive
C=CCn1c(-c2ccc3[nH]c(C)c(C)c3c2)n[nH]c1=S	inactive
COC(=O)CNC(=O)c1cc(-c2ccncc2)nc2ccccc12	inactive
O=C(O)Cc1ccc(NC(=O)Nc2cccc3ccccc23)cc1	inactive
O=C(CNS(=O)(=O)c1ccccc1)NCC(=O)OCc1ccccc1F	inactive
CCc1ccc(N(CC(=O)Nc2sc3c(c2C(=O)OC)CCCC3)S(C)(=O)=O)cc1	inactive
CC1c2nc3ccccc3n2C(CC(=O)NCCCN2CCOCC2)C(=O)N1Cc1ccccc1 (centres undefined)	inactive
COc1c(C)cc(C(=O)C2CCCN(S(=O)(=O)c3c(C)noc3C)C2)cc1C (centres undefined)	inactive
COC(=O)c1nc(NC(=O)c2ccc(C(C)(C)C)cc2)n[nH]1	inactive
O=C(NNC(=O)c1csc(-c2cccnc2)n1)Nc1ccc(Cl)cc1	inactive
CCCCCCCCCCCCN1C(=O)CSC1c1cccnc1 (centres undefined)	9 (active)
FC(F)Oc1ccc(NC(=S)NCc2ccco2)cc1Cl	7 (active)
Brc1ccc(C2CC(c3ccccc3)=Nc3ccccc3N2)cc1 (centres undefined)	10 (active)
CCc1noc(C)c1C(=O)Oc1ccc(N(C)S(=O)(=O)c2ccc(C)c(C)c2)cc1	9 (active)
c1ccc2c(NCC3CCCO3)nc(-c3ccncc3)nc2c1 (centres undefined)	inactive
Cc1sc(NC(=O)c2ccc3ncsc3c2)c(C(N)=O)c1C	inactive
CC(C)C[C@H](NC(=O)N1CCn2c1nc1ccccc12)C(=O)NC1CC1	inactive
COc1ccc(C(CNC(=O)c2ccc(S(=O)(=O)Nc3ccccc3C)cc2)N2CCOCC2)cc1 (centres undefined)	inactive
CN1CCc2ccccc2C1Cc1ccccc1NC(=O)c1sc2ccccc2c1Cl (centres undefined)	inactive
Cc1cc(C)nc(S/C=C/C(=O)c2ccccc2)n1	inactive
CCN1CCN(CCNC(=O)c2ccc(/C=C3/Sc4ccccc4N(Cc4cccc(C)c4)C3=O)cc2)CC1	13 (active)

SMILES	B-score
COc1ccc(/C=C(\C#N)c2c[nH]c3ccccc23)cc1	inactive
Oc1ccccc1N1CCN(c2ncnc3sc(-c4ccccc4)cc23)CC1	inactive
Cc1ccc(OCCCCc2c(C)n[nH]c2C)cc1	inactive
COc1ccc(OC)c(Nc2nc3ccccc3n3cnnc23)c1	inactive
COc1cc2c3c(c1)/C(=C1/SC(=S)NC1=O)C(=O)N3C(C)(C)C=C2C	inactive
CN(C)CCCN1C(=O)CSC1c1ccc([N+](=O)[O-])cc1 (centres undefined)	inactive
Cc1ccccc1C(=O)OC1OC(=O)C(Cl)=C1Nc1ccccc1 (centres undefined)	11 (active)
Cc1cccc(NC(=S)NC23CN4CN(CN(C4)C2)C3)c1	inactive
Cc1nc(-c2ccc(F)cc2)c(CC(=O)Nc2cccc(S(=O)(=O)N3CCOCC3)c2)s1	inactive
CCc1nc(N2CCN(C(C)=O)CC2)c2c3c(sc2n1)CCCC3	inactive
O=C(O)CCC(=O)NCc1ccc2[nH]c3c(c2c1)CCCC3	inactive
CCOC(=O)c1c(NC(=S)NC)sc2c1CCCC2	inactive
CCCCSc1[nH]c(=O)c(C(=O)OCC)cc1C#N	inactive
CNC(=O)c1ccsc1NC(=O)c1ccc(S(=O)(=O)N2CCOCC2)cc1	inactive
CCCCc1ccc(NC(=O)NCc2cccnc2)cc1	inactive
Brc1ccccc1/C=N/Nc1nc2ccccc2o1	inactive
Cc1cc(/C=C2/C(=N)N3C(=NC2=O)SN=C3S(C)(=O)=O)c(C)n1-c1ccccc1	inactive
O=C(COC(=O)c1cc2c(s1)CCCC2)NCc1ccccc1Cl	inactive
COc1ccc(CCNC(=O)CCNS(=O)(=O)c2cc(Br)cnc2N)cc1OC	inactive
CCn1c(/C=C/Nc2ccccc2)[n+](CC)c2ccc(C(=O)OCC(F)(F)F)cc21	9 (active)
CCc1nnc(NC(=O)CSc2nnc(-c3ccncc3)n2Cc2ccccc2)s1	inactive
NC(=O)[C@H]1CC2(CC(c3cccc(NC(=O)[C@H]4CCC(=O)N4)c3)=NO2)CN1C(=O)c1ccccc1C(=O)c1ccccc1 (some centres undefined)	inactive
Cc1nc(N2CCN(c3ccccn3)CC2)c2c(C)c(C(=O)Nc3ccc(F)cc3)sc2n1	10 (active)
N#Cc1c(-c2ccccc2)nc(SCc2cccc(C(F)(F)F)c2)[nH]c1=O	8 (active)
CCOC(=O)Cn1c(=O)n(Cc2ccc(OC)cc2)c(=O)c2cccnc21	inactive
CC(C)(CCl)C(=O)Nc1ccc(Sc2ccc(F)cc2)cc1	9 (active)

SMILES	B-score
CCCc1nnc(SCC(=O)Nc2ccc(C(=O)OCC)cc2)o1	inactive
CN(C(=O)c1ccccc1)c1nccnc1C#N	inactive
N#Cc1c(-c2ccccc2)c(-c2ccccc2)n[nH]c1=O	inactive
Cc1csc(NC(=O)C2=COCCO2)n1	inactive
CC(=O)c1ccc(-c2ccc(Cn3c(C)nc4cc(N)c(C)nc43)cc2)cc1	inactive
COc1ccc(NC(=O)NNC(=O)COc2cc(C)c(Cl)c(C)c2)c(OC)c1	inactive
CC(C)(C)c1ccc(SCCc2ccncc2)cc1	inactive
Cc1ccc(-c2csc(NC(=O)C3=COCCO3)n2)cc1C	12 (active)
COc1ccccc1CNC(=O)COn1nnc2ccc(S(=O)(=O)N3CCOCC3)cc21	inactive
CN(C)NC(=O)c1csnc1-c1c(Cl)cccc1Cl	inactive
COc1cccc(OCCCN2CCCCCC2)c1	inactive
Cc1cccc(NC(=S)Nc2ccc(Cl)c(Cl)c2)c1	7 (active)
CCCC1CCC(=NNC(=S)NCCc2ccccc2)CC1 (centres undefined)	7 (active)
O=C(NNC(=O)c1cc(-c2ccccc2Cl)nc2ccccc12)c1csc(N2CCOCC2)n1	inactive
NC(=O)c1ccc(NC(=O)COC(=O)c2c3c(nc4ccccc24)/C(=C\c2ccc4c(c2)OCO4)CCC3)cc1	7 (active)
Cc1ccc(-n2ncc(C(=O)NC3CC3)c2C2CCN(C(=O)OC(C)(C)C)CC2)c(C)c1	inactive
COCCSc1nnc(NC(=O)c2cc(OC)c(OC)cc2[N+](=O)[O-])s1	inactive
N#Cc1cccc(CN2CCC(=O)N(CCO)CC2)c1	inactive
CCOc1ccc(CN(Cc2ccco2)S(=O)(=O)c2ccc(-n3cnnn3)c(OC)c2)cc1	inactive
CON(C)S(=O)(=O)c1ccc2c(c1)NC(=O)C1CCCN21 (centres undefined)	inactive
CCOC(=O)C1=C(C)Nc2sc(C(=O)c3ccc(Br)cc3)c(N)c2C1c1ccc(C(=O)OC)cc1 (centres undefined)	8 (active)
CCCNC(=O)c1ccc(N2CCC3(CC2)CC(c2ccc(Cl)cc2)=NO3)c([N+](=O)[O-])c1	inactive
Cc1ccc(S(=O)(=O)N2CCN(CC(=O)N/N=C/c3ccc(Br)s3)CC2)cc1	inactive
O=C(/C=C/Sc1ncn[nH]1)c1ccc(Cl)cc1	7 (active)
CCOC(=O)c1c(NC(=O)CSc2cn(CC)c3ccccc23)sc2c1CCC2	inactive
CCOC(=O)c1oc2ccccc2c1NC(=O)c1cccs1	inactive

SMILES	B-score
COc1cccc(COC(=O)C2CCN(S(=O)(=O)c3cccs3)CC2)c1OC	inactive
N/C(=N\c1nc2ccccc2o1)NC(=O)C(Cc1ccccc1)N1C(=O)c2ccccc2C1=O (centres undefined)	inactive
CC(C)(C)NS(=O)(=O)c1ccc(NC(=O)C2CCCO2)cc1 (centres undefined)	inactive
CS(=O)(=O)N(CC(=O)Nc1ccc(F)cc1)C1CCCCC1	inactive
CCC(C(=O)OCC(=O)Nc1ccc(C(=O)Nc2ccc(OC)cc2)cc1)c1ccccc1 (centres undefined)	inactive
COc1ccccc1C(=O)NC(CCSC)C(=O)NNC(=O)c1csc(N2CCOCC2)n1 (centres undefined)	inactive
Cc1ccccc1NC(=O)NCC1CCN(Cc2cccc(Cl)c2)CC1	inactive
CN(c1ccc(OCC(=O)O)cc1)S(=O)(=O)c1ccc2ccccc2c1	inactive
Cc1ccc(NC2=C(Cl)C(=O)OC2OC(=O)c2ccccc2C)cc1 (centres undefined)	inactive
CC(Nc1ccccc1)c1cccnc1 (centres undefined)	inactive
COc1ccc(-c2nc(N)ncc2-c2ccc(Cl)cc2)c(O)c1	inactive
CCc1ccccc1NC(=O)/C(=C/c1ccccc1)c1ccccc1	inactive
O=C1c2ccccc2C(=O)c2c1cccc2N1CCN(C/C=C/c2ccccc2)CC1	inactive
O=C(c1c(F)cccc1F)N1CCN(c2ncc(Br)cn2)CC1	inactive
COc1cccc(C(O)c2nc3ccccc3n2C)c1 (centres undefined)	inactive
Cc1cc(C(=O)NC2CCCc3c2cnn3-c2cccc(C)c2C)c(C)o1 (centres undefined)	inactive
NC1=NC2(CCCCC2)N(c2ccc(F)cc2F)C(N)=N1	inactive
C#CCCOC(=O)N1C2=NC(C(=O)OC)=C(C(=O)OC)[C@@H]3N(C)c4ccc(OC)cc4[C@]23C[C@H]1C(=O)OC	inactive
COc1ccc(C(=O)C2CCCN(Cc3ccc4nonc4c3)C2)c(C)c1 (centres undefined)	inactive
CCCCCCOC(=O)NCC(O)c1ccccc1 (centres undefined)	inactive
COc1ccc(-c2oc3ncn(Cc4ccco4)c(=N)c3c2-c2ccc(OC)cc2)cc1	9 (active)
COc1ccc(C(CNC(=O)c2cccc(S(=O)(=O)Nc3ccccc3Cl)c2)N2CCOCC2)cc1 (centres undefined)	inactive
CCCn1c(C)cc(/C=C(\C#N)C(=O)OCC(=O)N(C)c2c(N)n(Cc3ccccc3)c(=O)[nH]c2=O)c1C	inactive
COCCN(C(=S)Nc1cccc(Cl)c1C)C(C)c1ccco1 (centres undefined)	inactive
O=C(CC1C(=O)NCCN1Cc1ccc(-c2ccccc2)cc1)NCc1ccncc1 (centres undefined)	inactive
COc1ccc(C2NC(=O)C(=O)/C2=C(\O)c2ccc(Cl)cc2)cc1OC (centres undefined)	inactive
